The values below come from PubChem BioAssay AID1531 (NMMLSC, 2009).

Screen size: about 290,000 compounds; about 3,300 (1.1%) were called active. Many of the other results were omitted from the sample, so actives are more common in it than they were. Unmarked numbers belong to inactive results. Rule as the data show it: active = binding response below about 67% or above about 130%; inconclusive = no clear call, values can overlap the other calls; inactive = in between.

For the assay, the target named is Mitogen-activated protein kinase kinase kinase 2 (Homo sapiens) (UniProt Q9Y2U5). Briefly: modulators of MEK5 binding to wildtype MEKK2, primary screen, biochemical, multiplex bead flow cytometry, Alexa488-MEK5 (AID 1531). Conditions: Alexa488-MEK5 binding to MEKK2 WT, at 10 µM, actives lie on both sides.
With `CCOC(=O)C(Cc1ccc(N)cc1)N1C(=O)c2ccccc2C1=O` (stereo unspecified), the binding response (% of control) was 106%.

For `CC(Sc1nnc(-c2ccccc2F)n1C1CC1)C(N)=O` (stereo unspecified), the binding response (% of control) was 104%.

`CN1C(=O)C2(OCCCO2)c2cc(Cl)ccc21`: the binding response (% of control) was 109%.

On to `CCN1/C(=C/c2ccc3ccc(C)cc3[n+]2CC)Sc2ccccc21`, for which the binding response (% of control) is 74%.

Take `Nc1ccn(C2CC(O)C(CO)O2)c(=O)n1` (stereo unspecified): the binding response (% of control) was 105%.

With `COc1ccc(-c2[nH]ncc2CN(C)Cc2cc(C)[nH]n2)c(F)c1`, the binding response (% of control) was 83%.

`CCN1CCN(c2ccc(S(=O)(=O)N3CCCCC3)cc2NC(=O)Cc2c(Cl)cccc2Cl)CC1`: the binding response (% of control) was 150% (active).

`COc1ccccc1NC(=S)N1CCN(C(c2ccccc2)c2ccccc2)CC1`: the binding response (% of control) is 98%.

Consider `CCOc1ccc(CNC(=O)C2CCCN(c3nnc(C)c4c(C)n(-c5ccccc5)nc34)C2)cc1` (stereo unspecified), for which the binding response (% of control) was 105%.

Consider `CN1CCC(CN)(N2CCN(c3ccccc3)CC2)CC1`, for which the binding response (% of control) was 146% (active).

For `O=C(CN1CCCCCC1)Nc1ccc(S(=O)(=O)N2CCCCC2)cc1`, the binding response (% of control) is 100%.

In the case of `Cc1cccc(OCC(O)CN2CCN(CCN3C(=O)c4cccc5cccc(c45)C3=O)CC2)c1C` (stereo unspecified), the binding response (% of control) is 146% (active).

As to `O=C(Nc1ccccc1Cl)NC1(C(=O)N2CCOCC2)CCCCC1`, the binding response (% of control) is 96%.

As for `CCCCOC(=O)Cn1c(=N)n(CCN(CC)CC)c2ccccc21`, the binding response (% of control) is 106%.

As for `COc1ccc2[nH]c3nc(SCC(=O)NC4CC4)nnc3c2c1`, the binding response (% of control) is 104%.

With `CCCCN(CCCC)CCNC(=O)CN1C(=O)COc2ccc(S(=O)(=O)N3CCOCC3)cc21`, the binding response (% of control) was 103%.

Take `O=C1C(Cc2ccc(O)cc2)NC(=S)N1Cc1ccccc1` (stereo unspecified): the binding response (% of control) was 97%.

As for `CCN1C(=S)N[C@@H](CCc2ccccc2)[C@H](C(=O)OC)[C@H]1C`, the binding response (% of control) is 98%.

In the case of `COc1cccc2sc(N(CCCN(C)C)C(=O)C(c3ccccc3)c3ccccc3)nc12`, the binding response (% of control) is 178% (active).

As to `O=C(CC1NCCNC1=O)Nc1cc(Cl)cc(Cl)c1` (stereo unspecified), the binding response (% of control) was 108%.

As for `Cc1cc(C)c(OCC(=O)N(Cc2cccs2)C2CCS(=O)(=O)C2)c(C)c1` (stereo unspecified), the binding response (% of control) is 101%.

Turning to `COc1ccc(CNC(=O)c2nnn(CC(=O)Nc3cc(C)cc(C)c3)c2N)cc1`, the binding response (% of control) was 101%.

In the case of `COC(=O)c1c(NC(=O)CCCC(=O)O)sc2c1CCCCC2`, the binding response (% of control) is 98%.

Take `CN(C)CCCN(C(=O)c1ccc(S(=O)(=O)N2CCCCCC2)cc1)c1nc2ccc(Br)cc2s1`: the binding response (% of control) is 237% (active).

Take `COc1ccc(-c2[nH]ncc2CN(C)Cc2cccnc2)c(F)c1`: the binding response (% of control) was 102%.

For the molecule `CCCOc1ccc(Cc2c(O)nc(N)[nH]c2=O)cc1C`, the binding response (% of control) is 105%.

For `CC1(C)C2CC[C@]3(C)C(CC=C4[C@@H]5C[C@@](C)(CO)CC[C@]5(C(=O)O)CC[C@]43C)[C@@]2(C)CC[C@@H]1O` (stereo partly specified), the binding response (% of control) was 105%.

Consider `Cc1cc(C)cc(N(CC(=O)N2CC=C(c3ccccc3)CC2)S(=O)(=O)c2c(C)noc2C)c1`, for which the binding response (% of control) is 112%.

Regarding `Cc1ccccc1C(OCC(O)CN1CCCCC1CCO)c1ccccc1` (stereo unspecified), the binding response (% of control) is 121%.

Take `O=C(O)CSc1c2c(nc3cc(C(=O)Nc4cccc(C(F)(F)F)c4)ccc13)CCCC2`: the binding response (% of control) was 105%.

As to `CC(Oc1cccc(Cl)c1)C(=O)NC1CC(C)(C)NC(C)(C)C1` (stereo unspecified), the binding response (% of control) was 107%.

Regarding `CCc1cccc(C)c1NC(=S)N(CCCN1CCN(C)CC1)Cc1cccs1`, the binding response (% of control) was 100%.

Turning to `CCOC(=O)c1ccc2[nH]c3c(c2c1)CCCC3NC=O` (stereo unspecified), the binding response (% of control) was 97%.

Regarding `O=C(Nc1cccc(-c2nc3ccccc3[nH]2)c1)c1ccc(C(=O)Nc2cccc(-c3nc4ccccc4[nH]3)c2)cc1`, the binding response (% of control) is 63% [inhibitor] (active).

With `O=C(CNC(=O)c1ccc(Br)o1)Nc1ccccc1`, the binding response (% of control) was 99%.

With `CCN(CC)CCOCCOc1ccc(Cl)c2ccccc12`, the binding response (% of control) was 7% [inhibitor] (active).

For `CN(Cc1ccco1)S(=O)(=O)c1nnc(NC(=O)c2ccccc2)s1`, the binding response (% of control) is 96%.

`COc1ccccc1N1N=C(c2cccs2)CC1c1ccccc1` (stereo unspecified): the binding response (% of control) was 93%.

Regarding `COc1ccc(S(=O)(=O)N2CCC(C(=O)NCCC(=O)NCc3cccc(OC)c3)CC2)cc1`, the binding response (% of control) is 104%.

Take `O=C(CN1C(=O)S/C(=C\c2ccccc2Cl)C1=O)NC1C=CS(=O)(=O)C1` (stereo unspecified): the binding response (% of control) was 101%.

As to `C=CCOC(=O)C1=C[C@H](c2ccc(Br)cc2)C[C@H](OCCCCO)O1`, the binding response (% of control) was 95%.

Take `COc1ccc(CCNC(=O)c2cc3sccc3n2C)cc1OC`: the binding response (% of control) was 104%.

Take `Cc1cc(S(=O)(=O)c2cc3ccc(O)c(C)c3oc2=O)ccc1F`: the binding response (% of control) is 102%.

As to `CCCc1nn(C)c2c(=O)[nH]c(-c3cc(S(N)(=O)=O)ccc3OCC)nc12`, the binding response (% of control) is 105%.

For the molecule `COc1ccccc1CNS(=O)(=O)c1c(C)[nH]c(C)c1C(=O)N1CCCCC1`, the binding response (% of control) is 101%.

`CCN(CC(=O)NCC(=O)Nc1cccc(C)c1C)Cc1ccccc1`: the binding response (% of control) was 103%.

As for `Cc1cccc(-c2ncc(CN3CCC(CO)(CCCc4ccccc4)CC3)cn2)c1`, the binding response (% of control) is 163% (active).

As for `COC(=O)CCCC1=CC2=CC(=O)C(C)(OC(=O)c3cccs3)C(=O)C2=CN1c1cccc(C#N)c1` (stereo unspecified), the binding response (% of control) was 96%.

With `CCOC(=O)Cc1csc(NC(=O)CSc2nc(C)cc(=O)[nH]2)n1`, the binding response (% of control) was 61% [inhibitor] (active).

For the molecule `Cc1ccc2c(c1)N(CC(=O)N1CCC(O)CC1)C(=O)CO2`, the binding response (% of control) was 94%.

Turning to `CC(C)(C)n1nc(Cc2cccc3ccccc23)c(C#N)c1N`, the binding response (% of control) was 98%.

Regarding `COc1ccc(C2CC(c3cccs3)=NN2c2ccc(F)cc2)cc1OC` (stereo unspecified), the binding response (% of control) was 88%.

In the case of `CCOC(=O)c1cc2occc2n1CC(=O)NC1CCC(C)CC1` (stereo unspecified), the binding response (% of control) was 99%.

For `COc1cc(C2C3=C(CCCC3=O)OC3=C2C(=O)CCC3)ccc1OCC(=O)Nc1ccccc1`, the binding response (% of control) is 96%.

`O=C(CN1CCOc2ccccc21)N1CCC(Cc2ccccc2)CC1`: the binding response (% of control) is 107%.

Consider `Cn1c(C(=O)NCCCN2CCN(c3cccc(Cl)c3)CC2)cc2c(=O)n(C)c3ccccc3c21`, for which the binding response (% of control) is 173% (active).

In the case of `Cc1cc(C)cc(OCC(=O)NCc2cc(C)nc3ccccc23)c1`, the binding response (% of control) is 103%.

Take `O=C(CN1CCN(c2ccccn2)CC1)N1CCc2ccccc21`: the binding response (% of control) was 3% (active).

In the case of `Cc1ccc(NC(=O)COc2ccc(-n3ccnc3)cc2)cc1Cl`, the binding response (% of control) was 153% (active).

Take `O=C(c1ccco1)N1CCN(c2cccc(Cl)c2)CC1`: the binding response (% of control) was -2% [inhibitor] (active).

As to `Cc1nn(CC(=O)NCCc2ccccc2)c(=O)c2cc3occc3n12`, the binding response (% of control) was 111%.
